# In PubChem BioAssay:
# Values joined by “and” are separate entries in the source; they are usually repeats but may differ in a detail not shown here. Equal values may be shown once. Active and inactive are the calls of the source. Unless noted, no rule for the calls is given here.
# Key:
# [1] = stimulators of nuclear beta-catenin in C2C12, primary screen, imaging, WNT3A-conditioned medium, mouse C2C12, NPC library (AID 1117326; in the data active = nuclear beta-catenin stimulation mostly above about 4.2%, no sharp cut-off; inactive = mostly below about 10%); conditions: stronger effect = higher value
# [2] = stimulators of insulin release from INS-1E, primary screen, cell-based, 5 mM glucose, NPC library (AID 1117329;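 active = compound raises insulin release from rat beta cells at 5 mM glucose, no numeric limit stated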); conditions: rat INS-1E insulin secretion, at 10 µM, stronger effect = higher value
# [3] = growth inhibition of GSK3B-pretreated HCT116 cells – cell-based, CellTiter-Glo, 0.2 to 20 µM (AID 1117336;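 active = compounds lowering colon cancer cell viability after pretreatment blocking the GSK3B kinase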); conditions: HCT116 viability after GSK3B inhibitor, at 20 µM, stronger effect = higher value
# [4] = inhibition of endothelial tube formation, primary screen, imaging, VEGF stimulated, CD31 staining, tube area, NPC library (AID 1117340;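 active = compound that reduces growth-factor-driven endothelial tube area in a mixed cell culture, no cutoff stated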); conditions: VEGF-stimulated ADSC/ECFC co-culture, at 10 µM, stronger effect = higher value
# [5] = glucagon-like peptide 1 release enhancers, primary assay, NCI-H716 cell line, NPC library (AID 1117341;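 active = compound raises GLP1 secretion from the human gut endocrine cells, with no numeric limit stated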); conditions: NCI-H716 cells, at 10 µM, stronger effect = higher value
# [6] = HCT116 colon cancer cell growth inhibition, primary screen, CellTiter-Glo luminescence, NPC library (AID 1117342;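 active = compounds that lower survival of HCT116 colon cancer cells in the luminescence readout, no numeric limit stated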); conditions: at 20 µM (top of the series)
# [7] = CellTiter-Glo luminescent readout of SW480 viability loss, NPC library primary (AID 1117343;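 active = compounds that lower viability of the colon cancer cells in the luminescence readout, with no numeric limit stated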); conditions: CellTiter-Glo luminescence; at 20 µM (top of the series)
# [8] = decreased DLD-1 cellular survival, CellTiter-Glo luminescent readout, NPC compound collection, primary HTS (AID 1117346;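 active = compounds that lower survival of DLD-1 colon cancer cells in the luminescence readout, no cutoff given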); conditions: DLD-1 viability, CellTiter-Glo luminescence; at 20 µM (top of the series)
# [9] = polyglutamine-triggered caspase-3 activation inhibitors, cell-based (AID 1583); conditions: polyglutamine-induced caspase-3 activation, cell assay; stronger effect = higher value;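 tested at 10 µM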
# [10] = biological target: 6-phosphogluconate dehydrogenase, decarboxylating (Homo sapiens) (UniProt P52209); test: 6PGD enzyme inhibitors, primary screen, biochemical, human, recombinant enzyme, NADPH absorbance (AID 1159550;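 active = at least 20% inhibition of 6-phosphogluconate dehydrogenase activity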); conditions: recombinant 6PGD, NADPH absorbance 341 nm; at 10 µM; stronger effect = higher value
# 6-phosphogluconate dehydrogenase, decarboxylating (Homo sapiens), sequence (P52209 whole entry, looked up): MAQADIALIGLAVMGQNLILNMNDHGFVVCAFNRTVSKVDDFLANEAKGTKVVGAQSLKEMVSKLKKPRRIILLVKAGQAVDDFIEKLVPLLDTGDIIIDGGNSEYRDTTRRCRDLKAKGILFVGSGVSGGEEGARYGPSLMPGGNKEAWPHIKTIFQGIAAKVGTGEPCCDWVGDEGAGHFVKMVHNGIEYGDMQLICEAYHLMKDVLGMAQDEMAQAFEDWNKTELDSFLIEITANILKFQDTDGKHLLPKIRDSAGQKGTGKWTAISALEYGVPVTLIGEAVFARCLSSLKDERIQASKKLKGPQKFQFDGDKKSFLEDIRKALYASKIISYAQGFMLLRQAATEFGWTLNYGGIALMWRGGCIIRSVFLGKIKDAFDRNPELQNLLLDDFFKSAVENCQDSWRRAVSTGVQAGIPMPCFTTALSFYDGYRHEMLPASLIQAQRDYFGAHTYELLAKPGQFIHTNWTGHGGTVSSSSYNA
# [11] = differential killing of epithelial or mesenchymal cells, primary screen, imaging, PC-3E GFP, TEM4-18 mCherry, co-culture (AID 1345086;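 active = compounds killing one labelled cell type while sparing the other, by normalised counts and ratio limits, not self-fluorescent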;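 as to all read-outs here: cells exposed to compound for 72 h before imaging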;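 as to red/green cell ratio (normalised): normalised mesenchymal count divided by normalised epithelial count so high means epithelial killing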); conditions: imaging cell counts, at 1 µM; for red/green cell ratio (normalised): actives lie on both sides
# [12] = test system: Aerobactin synthetase IucA (Klebsiella pneumoniae hvKP1); test: Biochemical IucA enzyme inhibition primary screen of the Spectrum library (AID 1346200); conditions: malachite green pyrophosphate, A620, at 8 µM, stronger effect = lower value;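 also: 100% = wells without compound and 0% = wells lacking enzyme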
# [13] = survival rescue of mitochondrial mutant cells in low glucose, primary screen, MELAS cybrids, Rieske KO mouse fibroblasts, CellTiter-Glo (AID 1508586;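 active = mean z-score across replicates of 1.96 or higher in either the MELAS or the Rieske mutant cell line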;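 also: z relative to plate mean and SD of compound and empty wells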)
# [14] = biological target: NAD(+) hydrolase SARM1 (Homo sapiens) (UniProt Q6SZW1); test: SARM1 TIR NADase inhibitors, cell lysate, NAD-Glo luminescence (AID 1508614;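 active = compound whose remaining NAD level is above about 45 nM, limit read from the data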;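 also: higher remaining NAD means stronger inhibition of SARM1 NADase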); conditions: SAM-TIR HEK293T lysate NADase, at 1 µM, stronger effect = higher value
# NAD(+) hydrolase SARM1 (Homo sapiens), sequence (Q6SZW1 whole entry, looked up, the tested form may be a part): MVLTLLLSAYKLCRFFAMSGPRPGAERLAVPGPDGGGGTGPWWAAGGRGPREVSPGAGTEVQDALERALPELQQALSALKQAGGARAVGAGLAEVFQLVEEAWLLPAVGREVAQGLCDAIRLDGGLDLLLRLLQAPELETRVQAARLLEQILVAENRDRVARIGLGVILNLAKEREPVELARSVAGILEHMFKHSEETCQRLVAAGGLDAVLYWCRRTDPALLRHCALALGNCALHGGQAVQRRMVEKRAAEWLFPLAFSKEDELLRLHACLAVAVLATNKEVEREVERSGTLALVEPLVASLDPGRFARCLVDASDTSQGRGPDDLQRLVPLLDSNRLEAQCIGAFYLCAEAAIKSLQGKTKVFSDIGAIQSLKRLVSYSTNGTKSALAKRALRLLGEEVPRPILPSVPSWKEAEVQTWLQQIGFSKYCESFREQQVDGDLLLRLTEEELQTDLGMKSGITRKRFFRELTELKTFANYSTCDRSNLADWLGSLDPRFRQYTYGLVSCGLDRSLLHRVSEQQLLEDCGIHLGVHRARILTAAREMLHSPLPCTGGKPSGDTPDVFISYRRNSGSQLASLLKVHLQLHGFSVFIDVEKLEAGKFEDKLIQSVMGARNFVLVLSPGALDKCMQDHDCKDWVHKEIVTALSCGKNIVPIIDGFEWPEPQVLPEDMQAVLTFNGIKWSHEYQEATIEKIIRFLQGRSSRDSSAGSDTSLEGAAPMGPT
# [15] = biological target: Mitogen-activated protein kinase 7 (Homo sapiens) (UniProt Q13164); test: ERK5 transactivation activators in reporter cells, primary screen, cell-based, HTS (AID 1508626;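 active = luciferase signal above three times the same-plate solvent-only control wells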;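 also: luciferase driven by Gal4-ERK5 fusion binding five Gal4 sites before minimal TATA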); conditions: HeLa Gal4-ERK5 transactivation, 18 h, at 5 µM, stronger effect = higher value
# Mitogen-activated protein kinase 7 (Homo sapiens), sequence (Q13164 whole entry, looked up, the tested form may be a part): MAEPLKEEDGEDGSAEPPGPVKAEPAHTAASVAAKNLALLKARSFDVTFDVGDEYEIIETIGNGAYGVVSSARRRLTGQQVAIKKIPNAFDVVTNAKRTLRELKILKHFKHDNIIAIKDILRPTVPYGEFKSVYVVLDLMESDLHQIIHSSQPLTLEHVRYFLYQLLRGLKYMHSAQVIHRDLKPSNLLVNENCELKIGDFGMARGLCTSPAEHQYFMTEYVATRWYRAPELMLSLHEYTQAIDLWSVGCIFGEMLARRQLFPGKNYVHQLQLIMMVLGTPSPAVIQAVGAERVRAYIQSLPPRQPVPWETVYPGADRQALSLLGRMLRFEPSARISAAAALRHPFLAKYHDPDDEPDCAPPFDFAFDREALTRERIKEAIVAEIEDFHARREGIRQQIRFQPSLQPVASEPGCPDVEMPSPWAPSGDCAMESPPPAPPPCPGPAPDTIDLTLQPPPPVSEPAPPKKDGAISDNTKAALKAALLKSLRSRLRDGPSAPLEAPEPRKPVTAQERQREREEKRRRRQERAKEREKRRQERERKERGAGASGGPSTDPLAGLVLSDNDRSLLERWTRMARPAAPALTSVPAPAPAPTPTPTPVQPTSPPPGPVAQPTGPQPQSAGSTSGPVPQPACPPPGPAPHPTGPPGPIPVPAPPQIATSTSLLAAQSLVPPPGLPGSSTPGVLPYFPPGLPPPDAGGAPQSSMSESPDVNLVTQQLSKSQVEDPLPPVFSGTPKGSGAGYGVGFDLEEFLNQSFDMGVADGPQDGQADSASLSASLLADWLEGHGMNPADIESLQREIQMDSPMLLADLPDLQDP
# [16] = viability rescue of complex I mutant cybrids, primary screen, cell-based, galactose medium, ATP luminescence (AID 1645843;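 active = z-score of at least 1.8 in each of two replicates, scored against plate mean and spread of sample wells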;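 also: positive z means more ATP and so rescue of galactose-driven cybrid death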); conditions: complex I mutant cybrid cells, 72 h, stronger effect = higher value
# [17] = circadian clock period modulators, cell-based, LOPAC library, luminescence reporter (AID 2774); conditions: circadian reporter cells, at 7 µM, actives lie on both sides;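 also: values are relative to mean of DMSO wells on each plate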
# [18] = Cy5 fluorescence quenching or enhancement artefacts, artefact control for HCV NS3 helicase inhibitor project, biochemical, LOPAC1280 (AID 687037); conditions: Cy5-DNA-NS3h complex fluorescence interference counterscreen
# [19] = sensitizers of A549 cells to miR-34 induction, primary screen, imaging, A549 dox-inducible miR-34, nuclei and caspase counts (AID 1347080;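 active = compounds whose cell count with miR-34 switched on is under 0.7 times the count with it off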); conditions: A549 miR-34 inducible, Hoechst nuclei count, 48 h
# [20] = liver-stage malaria parasite growth inhibition, primary screen, cell-based, HepG2, luciferase luminescence, HepG2 viability (AID 624349; in the data active = parasite load remaining mostly below about 12%, no sharp cut-off; inactive = mostly above about 10%;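 also: 100% = mean of DMSO negative control wells on the same plate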); conditions: P. berghei liver stage in HepG2, luciferase luminescence, concentration not given here; parasite load remaining: stronger effect = lower value; viability: measured here: HepG2 viability without parasites
# [21] = measured here: epithelial PC-3E GFP cell survival
# [22] = measured here: mesenchymal TEM4-18 mCherry cell survival
# [23] = MELAS cybrid survival, CellTiter-Glo 48 h, stronger effect = higher value
# [24] = Rieske KO mouse fibroblast survival, CellTiter-Glo 72 h
# [25] = measured here: relative caspase fold change +Dox/-Dox
# [26] = measured here: total cells with miR-34 induction, stronger effect = lower value
# [27] = measured here: total cells without miR-34 induction
compound,measurement,setting,value
O=c1[nH]c2cc(Cl)ccc2n1C1CCNCC1,nuclear beta-catenin stimulation,[1]; at 10 µM,9.1% (inactive)
same,nuclear beta-catenin stimulation,"[1]; stimulation, at 2 µM",19.6%
same,insulin secretion stimulation,[2],3.8% (inactive)
same,viability decrease,[3],1.8% (inactive)
same,tube area decrease,[4],-3.4% (inactive)
same,GLP1 secretion stimulation,[5],10.2% (inactive)
same,inhibition of viability,[6],29.9% (inactive)
same,viability decrease (inhibition),[7],10.3% (inactive)
same,viability decrease (inhibition),[8],12.5% (inactive)
Clc1ccc(COC(Cn2ccnc2)c2ccc(Cl)cc2Cl)cc1 (stereo not drawn),inhibition,[9],55.1%
same,nuclear beta-catenin stimulation,[1]; at 10 µM,3.6% (inactive)
same,nuclear beta-catenin stimulation,"[1]; stimulation, at 2 µM",4.8%
same,insulin secretion stimulation,[2],2.8% (inactive)
same,viability decrease,[3],101% (active)
same,tube area decrease,[4],108% (active)
same,GLP1 secretion stimulation,[5],23.9% (active)
same,inhibition of viability,[6],102% (active)
same,viability decrease (inhibition),[7],123% (active)
same,viability decrease (inhibition),[8],103% (active)
same,inhibition,[10],-10.8% (inactive)
same,red/green cell ratio (normalised),[11],1.13 (inactive)
same,normalised cell number,[11]; [21],0.92
same,normalised cell number,[11]; [22],1.04
same,activity remaining,[12],123% (inactive)
same,z-score,[13]; [23],-0.276 (inactive) and 1.78 (inactive)
same,z-score,[13]; [24],0.45 and 0.962
same,remaining NAD,[14],10 nM (inactive)
same,luciferase signal,[15],60 AU (inactive)
same,z-score,[16],-1.53 (inactive)
CC(Cc1ccc(O)cc1)NCC(O)c1cc(O)cc(O)c1 (stereo not drawn),inhibition,[9],7.8%
same,period change,[17],0.005 h (inactive)
same,fluorescence ratio (interference),[18],1 (inactive)
same,nuclear beta-catenin stimulation,[1]; at 10 µM,-1.3% (inactive)
same,nuclear beta-catenin stimulation,"[1]; stimulation, at 2 µM",-0.9%
same,insulin secretion stimulation,[2],0.5% (inactive)
same,viability decrease,[3],-4.2% (inactive)
same,tube area decrease,[4],18.4% (inactive)
same,GLP1 secretion stimulation,[5],1.7% (inactive)
same,inhibition of viability,[6],-2.93% (inactive)
same,viability decrease (inhibition),[7],-0.4% (inactive)
same,viability decrease (inhibition),[8],-21.3% (inactive)
same,inhibition,[10],-6.23% (inactive)
same,red/green cell ratio (normalised),[11],1.06 (inactive)
same,normalised cell number,[11]; [21],0.97
same,normalised cell number,[11]; [22],1.03
same,activity remaining,[12],110% (inactive)
same,fold change,[19]; stronger effect = lower value,1 (inactive) and 0.892 (inactive) and 0.893 (inactive)
same,fold change,[19]; [25],0.955 and 0.849 and 2.71
same,cell count,[19]; [26],10100 and 8600 and 10800
same,cell count,[19]; [27],10100 and 9640 and 12100
same,z-score,[13]; [23],0.566 (inactive)
same,z-score,[13]; [24],0.235
same,remaining NAD,[14],10 nM (inactive)
same,luciferase signal,[15],48 AU (inactive)
same,z-score,[16],-0.085 (inactive)
CC(C)(C)NCC(O)c1ccccc1Cl (stereo not drawn),inhibition,[9],4.55%
same,period change,[17],-0.125 h (inactive)
same,parasite load remaining,[20],85.5% (inactive) and 23.5% (inactive)
same,viability,[20],91.9% and 68.5%
same,fluorescence ratio (interference),[18],1 (inactive)
same,nuclear beta-catenin stimulation,[1]; at 10 µM,-0.7% (inactive)
same,nuclear beta-catenin stimulation,"[1]; stimulation, at 2 µM",-0.7%
same,insulin secretion stimulation,[2],-1.2% (inactive)
same,viability decrease,[3],-32.4% (inactive)
same,tube area decrease,[4],5.2% (inactive)
same,GLP1 secretion stimulation,[5],0.9% (inactive)
same,inhibition of viability,[6],-0.17% (inactive)
same,viability decrease (inhibition),[7],-2.1% (inactive)
same,viability decrease (inhibition),[8],-14.4% (inactive)
same,inhibition,[10],14% (inactive)
same,red/green cell ratio (normalised),[11],0.9 (inactive)
same,normalised cell number,[11]; [21],1.07
same,normalised cell number,[11]; [22],0.97
same,activity remaining,[12],102% (inactive)
same,fold change,[19]; stronger effect = lower value,0.985 (inactive) and 0.856 (inactive)
same,fold change,[19]; [25],1.26 and 1.33
same,cell count,[19]; [26],10200 and 9170
same,cell count,[19]; [27],10400 and 10700
same,z-score,[13]; [23],-0.495 (inactive) and -0.187 (inactive)
same,z-score,[13]; [24],0.0224 and -0.446
same,remaining NAD,[14],10 nM (inactive)
same,luciferase signal,[15],24 AU (inactive)
same,z-score,[16],0.29 (inactive) and 0.245 (inactive)
